Assay outcomes as filed in PubChem.
Most compounds without a hit are left out; they make up all but 15% or so of the library.
ALOX12 inh: Primary qHTS assay for inhibitors of human arachidonate 12S-lipoxygenase (ALOX12): Round 2; Polyunsaturated fatty acid lipoxygenase ALOX12 (Homo sapiens), P18054; Potency, µM (series often up to 108 µM), without a hit: at the highest dose activity change, negative = inhibition, actives largely listed as inhibitors; AID 1671190, 2021; purified 12hLO, xylenol orange hydroperoxide absorbance; 580,000 compounds, 1.1% hits
Target sequence (P18054 whole entry, looked up): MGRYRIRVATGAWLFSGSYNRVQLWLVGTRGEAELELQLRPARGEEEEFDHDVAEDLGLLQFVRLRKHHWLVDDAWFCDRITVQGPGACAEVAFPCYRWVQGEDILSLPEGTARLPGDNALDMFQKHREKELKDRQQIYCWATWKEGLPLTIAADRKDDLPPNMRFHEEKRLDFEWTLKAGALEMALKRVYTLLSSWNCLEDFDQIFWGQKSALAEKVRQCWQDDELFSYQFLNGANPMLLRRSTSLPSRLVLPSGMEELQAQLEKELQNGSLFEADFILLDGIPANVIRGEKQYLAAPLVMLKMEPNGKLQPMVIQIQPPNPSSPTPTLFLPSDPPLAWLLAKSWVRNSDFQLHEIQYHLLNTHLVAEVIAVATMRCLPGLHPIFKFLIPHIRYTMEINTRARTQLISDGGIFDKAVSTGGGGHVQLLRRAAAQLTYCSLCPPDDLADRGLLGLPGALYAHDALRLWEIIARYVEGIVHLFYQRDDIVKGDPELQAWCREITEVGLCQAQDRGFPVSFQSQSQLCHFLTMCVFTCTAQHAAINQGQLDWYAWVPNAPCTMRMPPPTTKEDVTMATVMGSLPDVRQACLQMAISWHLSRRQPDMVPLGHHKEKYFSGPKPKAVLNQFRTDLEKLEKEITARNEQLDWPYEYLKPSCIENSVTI
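Purified human 12hLO (150 nM final) in 25 mM Hepes, 0.01% Triton X-100, pH 7.0 was preincubated 15 min at room temperature with compound. Then 40 uM arachidonic acid was added, 30 min. Hydroperoxide was read by Fe-XO absorbance ratio 573/405 nm.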
VP16 counter: VP16 counterscreen qHTS for inhibitors of ROR gamma transcriptional activity | Drosophila S2 Gal4-VP16 UAS-luciferase, luminescence, 20 h | Potency, µM (titrated, usually from 53.6 µM), for the others: top-dose activity, negative = inhibition, hits mostly inhibitors | 310,000 compounds, 3.5% hits | AID 2546, 2010;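 note: Gal4-VP16 expression switched on by copper sulfate through the metallothionein promoter; nearly all actives have a fitted effect of over 50% in size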
TDP1 cell CPT: qHTS for Inhibitors of human tyrosyl-DNA phosphodiesterase 1 (TDP1): qHTS in cells in presence of CPT; chicken DT40 Tdp1-/-;hTDP1 cells + 20 nM CPT, ATP luminescence, 48 h; Potency, µM (doses to about 46.2 µM), inactives show at the top dose activity change, negative = growth inhibition, most hits filed as inhibitors; 420,000 compounds, 12% hits; AID 686979, 2013; note: nearly all actives have a fitted effect of over 55% in size
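Chicken DT40 Tdp1-/- cells complemented with human TDP1, 400 cells/well, exposed to compounds plus 20 nM camptothecin for at least 48 h at 37 C; viability read as ATP content by CellTiter-Glo luminescence.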
DT40 TDP1 no CPT: qHTS for Inhibitors of human tyrosyl-DNA phosphodiesterase 1 (TDP1): qHTS in cells in absence of CPT. Potency, µM (doses to about 46.2 µM), without a hit: top-dose activity change, negative = growth inhibition, hits mostly inhibitors. 420,000 compounds, 15% hits. DT40 Tdp1-/- hTDP1 cells, no CPT, ATP luminescence, 48 h; note: nearly all actives have a fitted effect of over 55% in size
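Growth of hTDP1-complemented DT40 Tdp1-knockout cells is measured by ATP luminescence after at least 48 hr compound exposure at 37 °C, with DMSO substituting for the 20 nM CPT used in the parallel screen.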
ELG1 repair inh: qHTS screen for small molecules that inhibit ELG1-dependent DNA repair in human embryonic kidney (HEK293T) cells expressing luciferase-tagged ELG1 | Potency, µM (series often up to 46.1 µM), for inactives: at the highest dose activity change, negative = inhibition, actives largely listed as inhibitors | 330,000 compounds, 2.3% hits | HEK293T ELG1-luciferase reporter, luminescence, 16 h; DNA damage induced by 5-fluorouridine; note: nearly all actives have a fitted effect of over 55% in size
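Step one: seed 2,000 cells per well. Step two: pin-transfer compound or DMSO alongside 5-fluorouridine. Step three: incubate 16 hr, 37 °C, 5% CO2. Step four: add ONE-Glo, wait 30 min, read luminescence.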
RORgamma inh: qHTS for inhibitors of ROR gamma transcriptional activity; 310,000 compounds, 5.4% hits; Drosophila S2 Gal4-RORgamma UAS-luciferase reporter, 20 h; Potency, µM (titrated, usually from 53.6 µM), inactives show at the top dose activity change, negative = inhibition, hits mostly inhibitors; Nuclear receptor ROR-gamma (Mus musculus), P51450; AID 2551, 2010; note: nearly all actives have a fitted effect of over 60% in size
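Luciferase reporter read in Schneider cells carrying Gal4-RORγ (mouse) and UAS-Photinus luciferase; cells given compound 1 h before 700 uM copper sulfate induction, then incubated 20 h at ambient temperature.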
* = called active by the depositor; i = inactive; ? = inconclusive; . = no result given; [ ] = dose if it differs, or a comment. Calls come from the whole dose curve; as a rule, active = well fitted curve in the direction sought with a large enough effect; inconclusive = small, poorly fitted or top-dose-only effect, or another doubt; inactive = no such curve, though single readings can be large; an effect the other way counts as inactive or inconclusive. % is set by controls: 0 for no effect and ±100 for the full control effect; potency is the fitted concentration of half-maximal effect.

SMILES	ALOX12 inh	VP16 counter	TDP1 cell CPT	DT40 TDP1 no CPT	ELG1 repair inh	RORgamma inh
O=C1CCC2(CNC(=O)c3cnccn3)CCCC=C2N1 (configuration not stated)	43%	.	.	.	.	.
CCOC(=O)C1CCN(S(=O)(=O)c2cccc(C(=O)Nc3ccccc3)c2)CC1	8%	-2%	5%	-9%	-19%	0%
CC/C=C/C(=O)N1CC2(CC(c3cccc(NC(=O)COc4ccc(Cl)cc4)c3)=NO2)C[C@H]1C(N)=O (some centres not stated)	-6%	?	29µM*	?	16µM*	-6%
CSc1nc(N2CCCC2)c2c3c(sc2n1)COC(C)(C)C3	-9%	.	.	.	.	.
O=C(N/N=C/C=C/c1ccccc1)NC1CCCCC1	0%	-5%	18µM*	18µM*	2%	?
COc1cc(CCC(=O)Nc2cccc(S(=O)(=O)N(C)C)c2)cc(OC)c1OC	-1%	7%	?	26µM*	?	20%
CCCCn1cc(S(=O)(=O)c2ccc(OC)cc2)c(=O)c2cc(F)c(N3CCCC3)cc21	-12%	.	12µM*	10µM*	.	.
Cn1nc(C(=O)Nc2cccc3cnccc23)c2ccccc2c1=O	-27%	.	.	.	.	.
CCOc1ccc(CN2CCN(C/C=C/c3ccccc3OC)CC2CCO)cc1 (configuration not stated)	46%	.	.	.	.	.
Cc1onc(-c2ccccc2Cl)c1C(=O)Nc1nnc(-c2ccc(Br)cc2)s1	8%	22µM*	16µM*	?	-19%	10µM*
COc1ccc(CCNC(=O)C(=O)NCc2cccs2)cc1OC	-3%	3%	?	29µM*	-2%	22%
CCOc1ccc(CN2CC[C@@](C)(O)[C@H](N3CCCC3)C2)cc1	69%	.	.	.	.	.
Cc1cccc(C)c1-n1ncc(C(=O)NCCN2CCN(C)CC2)c1C1CCN(C(=O)OC(C)(C)C)CC1	-15%	.	?	?	.	.
CCOC(=O)CON1C(=O)C(C)(C)N(OCC(=O)OCC)C(=O)C1(C)C	?	-5%	-6%	-8%	-5%	-2%[10 µM]
O=C1Nc2ccccc2-c2nnnn2C1N1CCC(Cc2ccccc2)CC1 (configuration not stated)	-7%	.	?	18µM*	.	.
O=C(CN1CC2CC(C1)[C@H]1CCCC(=O)N1C2)NCc1ccccn1 (some centres not stated)	63%	.	.	.	.	.
O=C(NCCc1ccc(Cl)cc1)c1cnc2sc(N3CCCC3)nn2c1=O	-23%	.	6.5µM*	4.1µM*	.	.
COc1cc(NC(=O)Cn2nc(C(F)(F)F)c(Br)c2C)cc([N+](=O)[O-])c1	-6%	18µM*	15µM*	21µM*	18µM*	?
c1ccc(Nc2cc3c(cn2)CN(Cc2cccs2)CCN3)cc1	-1%[176 µM]	.	.	.	.	.
Cc1cc(N/N=C/c2ccc(Cl)cc2Cl)nc(NCc2ccccc2)n1	-29%	?	10µM*	7.3µM*	?	?
CC(=O)NC(c1cc(Cl)c2cccnc2c1O)C(C)C (configuration not stated)	?	.	.	.	-25%	.
Cc1ccc(C(=O)c2ccccc2C(=O)OCC(=O)Nc2ccc(SC(F)F)cc2)cc1	-22%	?	?	18µM*	?	-6%
CC(C)(C)S(=O)N1Cc2cc(C(=O)NCc3ccc(Oc4ccccc4)cc3)nc(-c3cccc(-c4cc5ccccc5o4)c3)c2[C@H]1CCO (some centres not stated)	?	.	?	23µM*	.	.
CSc1nc(N2CCOCC2)c2c3c(sc2n1)CCCC3	86%	-2%	?	13µM*	-3%	-21%
O=[N+]([O-])c1ccccc1Nc1c2ccccc2nc2ccccc12	0%	?	21µM*	?	-13%	-29%
SMILES	ALOX12 inh	VP16 counter	TDP1 cell CPT	DT40 TDP1 no CPT	ELG1 repair inh	RORgamma inh
Cc1ccccc1N=C1NC(=O)/C(=C/c2cccn2C)S1	?	3%	16µM*	23µM*	?	-28%
CCOc1ccccc1C(=O)N(Cc1cccs1)c1ccc(Cl)cc1	0%	.	16µM*	10µM*	.	.
O=C1Cc2ccccc2C(c2ccc(Cl)cc2)N1 (configuration not stated)	1%	3%	?	?	-18%	1%
O=C(CN1C(=O)C2CC=CCC2C1=O)OCC(=O)c1ccc(Cl)c([N+](=O)[O-])c1 (configuration not stated)	313%	35µM*	?	?	13%	-39%
CC(=O)c1c(C)oc2ccc(NS(=O)(=O)c3ccc(C)cc3)cc12	-7%	?	?	8.2µM*	?	?
CC1CCN(C(=O)C2CCCN(S(=O)(=O)c3cccc4nsnc34)C2)CC1 (configuration not stated)	-10%	-3%	?	-25%	-8%	6%
COc1ccc(-c2nc(C)c(C)cc2C#N)c2cccnc12	27%	.	.	.	.	.
COc1ccc(OC)c(NC(=O)Nc2nc(C(C)N)cs2)c1 (configuration not stated)	-1%	.	-29%	?	.	.
COc1ccc(NC(=O)CN2CCN(C3c4ccccc4-c4ccccc43)CC2)cc1	-16%	-1%	?	?	6.5µM*	?
COc1ccc(NC(=O)Nc2nnc(Cc3ccc(F)cc3)s2)cc1	0%	16%	-21%	26µM*	?	-21%
CCS(=O)(=O)Nc1ccc(C2=NN(C(C)=O)C(c3ccco3)C2)cc1 (configuration not stated)	-18%	.	.	.	.	.
